Most compounds without a hit are left out; they make up all but 27% or so of the library.
sEH inh: soluble epoxide hydrolase (human) inhibition. P34913. AID 707. recombinant human sEH enzymatic activity assay. inhibition, % at 2 µM. 91,000 compounds, 0.34% hits; in the data active = inhibition above about 80%
CYP2C9 activ: activators of human CYP2C9; P11712; activation factor at 5 µM; AID 1024; recombinant CYP2C9, luciferin-H conversion, luminescence; active compounds read high; factor 1 = untreated enzyme, 0 = blocked; 96,000 compounds, 1.4% hits;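 active = activation factor of 2 or more for CYP2C9 at a 5 µM dose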;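 note: 0 = sulfaphenazole-blocked wells and 1 = vehicle-only wells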
Target sequence (P11712 whole entry, looked up): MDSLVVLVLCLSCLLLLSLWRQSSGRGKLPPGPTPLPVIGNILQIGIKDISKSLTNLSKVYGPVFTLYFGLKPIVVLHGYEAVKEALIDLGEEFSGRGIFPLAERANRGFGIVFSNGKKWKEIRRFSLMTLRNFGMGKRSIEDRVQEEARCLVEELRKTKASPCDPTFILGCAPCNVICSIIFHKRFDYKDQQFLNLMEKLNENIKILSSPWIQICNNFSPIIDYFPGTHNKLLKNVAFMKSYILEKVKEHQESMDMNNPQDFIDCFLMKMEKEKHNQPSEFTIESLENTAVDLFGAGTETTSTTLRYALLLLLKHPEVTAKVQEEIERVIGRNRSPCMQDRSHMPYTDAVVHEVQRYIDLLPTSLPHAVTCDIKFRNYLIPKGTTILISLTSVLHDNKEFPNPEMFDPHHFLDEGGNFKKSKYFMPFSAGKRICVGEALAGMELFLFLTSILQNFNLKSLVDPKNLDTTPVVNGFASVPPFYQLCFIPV
CYP2C9 inhib: blocks human cytochrome P450 2C9; P11712; CYP2C9 Supersomes, luciferin-H conversion, luminescence; inhibition, % at 5 µM; 96,000 compounds, 20% hits; AID 777;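 active = blocking of liver enzyme CYP2C9 beyond about 50% at 5 µM, limit read from the data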
CYP2C19 act: increases human CYP2C19 enzyme activity. activation factor at 5 µM. recombinant CYP2C19, luciferin-H EGE luminescence; active compounds read high; 0 = fully inhibited enzyme, 1 = untreated enzyme. P33261. 96,000 tested, under 10 active;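 active = activation factor of at least 2 at 5 µM in the primary screen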;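 note: 0 = wells with 2.5 mM tranylcypromine and 1 = vehicle-only wells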
sEH activator: increases human soluble epoxide hydrolase activity. activation, % at 2 µM. purified human sEH enzymatic activity, activator screen. 91,000 compounds, 0.04% hits. AID 717. P34913; in the data active = activation above about 37%
CYP2C19 inhib: inhibitors of human CYP2C19; P33261; CYP2C19 Supersomes, luciferin-H EGE luminescence, 30 min; inhibition, % at 5 µM; 96,000 compounds, 21% hits; AID 778;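 active = CYP2C19 inhibition above a set limit at 5 µM in the primary screen, cut at about 50% in these data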;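 note: plate controls were negative control wells for no effect and 2.5 mM tranylcypromine positive control for full effect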
* marks the source's active call; other numbers are inactive results; . = no result shown.

SMILES	sEH inh	CYP2C9 activ	CYP2C9 inhib	CYP2C19 act	sEH activator	CYP2C19 inhib
CCCCNC(=O)c1cc(-c2ccc(OC)cc2)on1	-4	0.8	20	0.5	5	47
Cc1ccccc1-n1nc(C)c2cc(C(=O)N3CCOCC3)sc21	-14	1.3	-26	0.8	13	21
CC(=O)NCCn1c(SCC(=O)c2ccccc2)nc2ccccc2c1=O	11	0.4	55*	0.3	-12	71*
COc1cc(C2C(C#N)=C(C)NC3=C2C(=O)c2ccccc23)cc(OC)c1OC (configuration not stated)	.	0	98*	0.7	.	29
CC(C)(C)NC(=O)c1ccc2c(c1)C(=O)N(C1CCCCC1)C2=O	2	0.6	39	0.4	-1	57*
Cc1sc(-n2c(C)cc(C=O)c2C)c(C(=O)O)c1C	-15	0.9	8	1.1	12	-8
COc1cccc(OC)c1C(=O)NNC(=O)c1cccc(COc2ccc3c(c2)CCC3)c1	17	0.7	28	0.4	-16	57*
CCCCCOC(=O)C1[C@H]2C(=O)N(CCCOC)C[C@]23C=C[C@H]1O3 (some centres not stated)	-1	1	0	1	1	-3
CC(C)(C)NC(=O)COC(=O)Cc1ccc(Cl)cc1	-4	1.1	-9	0.7	5	30
CSCCC(NS(=O)(=O)c1ccc2ccccc2c1)C(=O)O (configuration not stated)	-3	0.9	12	1.1	5	-10
CCc1cc2cc3c(cc2nc1SCC(=O)Nc1nnc(C)s1)OCCO3	7	0.4	59*	1.1	-6	-13
COc1ccc(-n2c(=S)[nH]c3cc(C(=O)NCCCN4CCCC4=O)ccc3c2=O)cc1	76	1.1	-6	1	-76	2
O=C(CSc1ncn[nH]1)c1ccc2c(c1)OCO2	12	1.2	-18	0.9	-10	8
COc1nc(-c2ccncc2)nc2ccccc12	-21	0.3	72*	0.3	20	74*
COc1ccc(OC)c(C2C(C#N)=C(N)Oc3cc(N)ccc32)c1 (configuration not stated)	.	0.1	92*	0.1	.	94*
O=C1C=C(NCc2ccc(Cl)cc2Cl)C2(CCCCC2)O1	6	0.9	13	0.5	-6	49
CC(C)C(=O)NC(NC(=S)Nc1cccc2cccnc12)C(Cl)(Cl)Cl (configuration not stated)	-13	0.2	84*	0.5	10	46
Cc1ccc2nc(NC(=O)COC(=O)c3ccco3)sc2c1	-9	0.9	5	1	7	-2
COc1cccc(NC(=O)N[C@@H](Cc2ccccc2)C(=O)O)c1	3	0.9	6	0.9	-3	5
N#Cc1nc(-c2ccc(F)cc2)oc1NCc1cccc2c1OCO2	.	0.4	63*	0.8	.	17
COc1ccccc1OCc1nnc(SCC(=O)c2cc(Cl)ccc2OC)o1	9	2.6*	-156	0.9	-9	8
CCC(CC)COC(=O)C(C#N)c1nc2ccccc2nc1N1CCOCC1 (configuration not stated)	5	0.5	48	0.4	-5	56*
Cc1onc(-c2ccccc2Cl)c1C(=O)N(Cc1nc(-c2ccccc2)no1)C1CCCCC1	-6	0.1	86*	0	6	95*
O=C(OCCN=C1NS(=O)(=O)c2ccccc21)c1ccccc1	-10	0.1	85*	0.6	8	44
COCCNC(=O)C(c1cccs1)N(Cc1cccs1)C(=O)Cn1nnc2ccccc21 (configuration not stated)	-4	.	.	.	3	.
SMILES	sEH inh	CYP2C9 activ	CYP2C9 inhib	CYP2C19 act	sEH activator	CYP2C19 inhib
Cc1ccc(NC(=S)NCc2cccs2)cc1	-1	0.7	29	0.4	2	57*
CCCCOC(=O)c1ccc(NC(=O)c2nn(C)cc2Br)cc1	6	.	.	.	-3	.
CN(Cc1ccccc1)C(=O)CSc1nnc(-c2ccco2)n1-c1ccccc1	-11	0.8	18	0.8	10	23
CCOc1ccc(C2CC(=O)NC(SC)=C2C#N)cc1 (configuration not stated)	.	0.4	56*	0.6	.	36
COc1ccc(S(=O)(=O)NCCSCc2cccs2)cc1	-2	0.7	28	0.1	5	94*
CCNC(=S)NNC(=O)c1cc(C)on1	6	1.1	-13	1.2	-6	-15
Cc1nc(SCC(O)CO)c([N+](=O)[O-])[nH]1 (configuration not stated)	-9	0.9	12	1	12	-2
CCOC(=O)c1c(C)oc2c1c(C(c1cccnc1)N1CCOCC1)c(O)c1ccccc12 (configuration not stated)	.	0.4	64*	0.7	.	34
Cc1ccc(-c2csc(NC(=O)CSC3=NCCS3)n2)cc1	9	.	.	.	-9	.
CCC1CCCCN1S(=O)(=O)c1ccc2c(c1)CCN2C(=O)C1CCC1 (configuration not stated)	.	0.5	52*	0.7	.	28
COc1cccc(C(=O)Oc2c(CN3CCOCC3)cc(Cl)c3cccnc23)c1	3	0.1	91*	0.4	-2	63*
COC(=O)CSC1=C(C#N)C(c2ccsc2)CC(=O)N1 (configuration not stated)	-7	.	.	.	13	.
COc1ccc(Cl)cc1NC(=S)N1CCN(c2ccccn2)CC1	4	2.5*	-154	0.4	-5	56*
Cc1ccc(Oc2nc3ccccc3n3c(C)nnc23)c(C)c1	6	0.9	14	0.9	-4	11
O=C(COC(=O)C1COc2ccccc2O1)NC(=O)NC1CCCCC1 (configuration not stated)	6	0.9	14	1	-8	2
Cc1nnc2sc(-c3ccncc3)nn12	-8	1	-1	0.9	7	13
Cc1cc(C)c(NC(=O)CSc2nc3c(c(=O)n2C)SC(C)C3)c(C)c1 (configuration not stated)	-3	0.2	82*	0.7	3	32
O=C(NCc1ccco1)c1sc2cc(Cl)ccc2c1Cl	0	.	.	.	-1	.
Cc1ccc(NC(=O)CSc2nnc(-c3ccncc3)o2)cc1	-18	0.5	51*	0	16	98*
Cc1cccc(N2CCN(C(=O)NCc3ccc(Cl)cc3)CC2)c1	23	.	.	.	-21	.
O=C(CSCC(=O)Nc1nccs1)Nc1ccccc1	6	0.8	19	0.8	-6	24
O=C(CC(=O)NC1CCCCC1)N/N=C/c1cccc2ccccc12	21	1	-2	0.9	-20	6
Cc1nn(-c2cccc(C(F)(F)F)c2)c(Cl)c1/C=N/n1cnnc1	.	0	95*	0.1	.	90*
CCOC(=O)c1ccc(NS(=O)(=O)c2ccc3c(c2)oc(=O)n3C)cc1	5	.	.	.	-5	.
COC(=O)CC(NS(=O)(=O)c1cccs1)c1ccccc1Cl (configuration not stated)	-2	0.5	48	0.1	4	94*
O=C(CSc1nnc(CNC(=O)c2cccs2)o1)Nc1cccc(C(F)(F)F)c1	18	0.8	22	0.8	-14	25

Assay outcomes deposited in PubChem by several laboratories.
